# This is a sample that favours compounds with a hit; in the whole collection about 4.5% have one here.
# Casp1 inh: qHTS Assay for Allosteric/Competitive Inhibitors of Caspase-1; AID 900, 2007; Potency, µM (highest dose often 57.5 µM), most hits filed as inhibitors; Caspase-1 enzyme, Ac-WEHD-AFC fluorogenic rate; actives 0.03% (n = 75,000)
# HEK293 cAMP ctrl: qHTS Assay for Agonists of the Thyroid Stimulating Hormone Receptor: Activators of Intracellular cAMP Concentrations in Parental HEK 293; actives 2.5% (n = 73,000); parental HEK293 CNG cAMP sensor, membrane potential fluorescence; AID 938, 2007; Potency, µM (doses to about 57.1 µM), usual class: activators; further: nearly all actives have a fitted effect of over 55% in size
#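 Parental HEK 293 cells stably expressing a cAMP-gated CNG channel were loaded with membrane potential dye containing 100 uM RO 20-1724 for 60 min. Compound added for 30 min; depolarization read as fluorescence intensity at 590 nm.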
# TSHR agonist: qHTS Assay for Agonists of the Thyroid Stimulating Hormone Receptor; HEK293-CNG-TSHR cells (CNG channel as cAMP sensor), membrane potential dye, cAMP; Potency, µM (series often up to 57.1 µM), usual class: activators; actives 0.48% (n = 73,000); active means well fitted activation curve with a large enough effect in the main read-out, with a control signal flat, not every such curve was filed as active; inconclusive means small, poorly fitted or top-dose-only effect, or a change in a side signal; inactive means no such curve, though single readings can be large or run the other way; reference of the percent scale not stated here;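 further: the control signal comes from parental cells without the receptor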
#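 HEK 293 cells stably expressing TSHR and a cAMP-gated CNG channel; parental CNG-only cells as counterscreen. Cells preloaded 60 min with membrane potential dye plus 100 uM RO 20-1724, then compound 30 min; fluorescence read at 590 nm.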
# Caspase-7 inhib: qHTS Assay for Allosteric/Competitive Inhibitors of Caspase-7; Potency, µM (top dose mostly 57.5 µM), hits mostly inhibitors; actives 0.02% (n = 75,000); P55210; AID 889, 2007; recombinant caspase-7, Ac-DEVD-AFC fluorescence rate; active means well fitted inhibition curve with a large enough effect in the main read-out, with a control signal flat, not every such curve was filed as active; inconclusive means small, poorly fitted or top-dose-only effect, or a change in a side signal
# ERK AVP inh: qHTS Assay for Inhibitors of the ERK Signaling Pathway using a Homogeneous Screening Assay; HEK293-V1b, vasopressin-stimulated pERK AlphaScreen; Potency, µM (titrated, usually from 57.5 µM), actives largely listed as inhibitors; actives 0.99% (n = 72,000); further: nearly all actives have a fitted effect of over 55% in size
#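 HEK293 cells stably expressing V1b receptor, preincubated 30 min at 37 °C with compound, then stimulated 5 min with 25 nM vasopressin. Phospho-ERK by AlphaScreen SureFire after 5 h RT; normalized to DMSO and vasopressin; AC50 by Hill fit.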
# GBA activity: Glucocerebrosidase. Lysosomal acid glucosylceramidase (Homo sapiens), P04062. actives 1.1% (n = 48,000). Potency, µM. purified enzyme, resorufin glucoside fluorescence (screen aimed at inhibitors), 20 min; in the data active means potency below about 15 µM; inconclusive means mostly about 16 µM to 33 µM;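 further: the screen sought inhibitors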
# Target sequence (P04062 whole entry, looked up): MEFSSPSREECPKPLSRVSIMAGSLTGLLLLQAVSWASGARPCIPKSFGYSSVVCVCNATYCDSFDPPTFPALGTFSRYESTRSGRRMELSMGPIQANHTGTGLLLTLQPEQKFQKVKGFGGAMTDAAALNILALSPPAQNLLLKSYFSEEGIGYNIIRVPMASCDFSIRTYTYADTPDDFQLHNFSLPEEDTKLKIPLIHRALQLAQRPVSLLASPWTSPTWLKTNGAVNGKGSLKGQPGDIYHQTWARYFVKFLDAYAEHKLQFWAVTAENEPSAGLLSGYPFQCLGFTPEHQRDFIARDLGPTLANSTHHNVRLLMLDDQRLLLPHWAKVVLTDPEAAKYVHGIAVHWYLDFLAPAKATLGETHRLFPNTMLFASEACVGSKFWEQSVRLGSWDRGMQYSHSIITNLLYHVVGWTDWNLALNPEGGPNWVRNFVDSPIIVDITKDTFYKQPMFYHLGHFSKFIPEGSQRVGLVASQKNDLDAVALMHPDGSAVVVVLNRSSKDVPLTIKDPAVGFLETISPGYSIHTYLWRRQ
#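 Compounds titrated against 0.2 nM normal enzyme, 30 uM resorufin beta-D-glucopyranoside substrate, citrate/phosphate buffer with taurocholate and tween-20, pH 5.9. Reaction ran 20 min at room temperature; fluorescence (Ex 548/Em 600) gave AC50.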
# A number is an active result; - = inactive; ? = inconclusive; . = not tested or not shown; [ ] = another dose, or the depositor's remark. Unless noted, the call rests on the fitted dose curve; in most records, active means well fitted curve in the direction sought with a large enough effect; inconclusive means small, poorly fitted or top-dose-only effect, or another doubt; inactive means no such curve, though single readings can be large; an effect the other way counts as inactive or inconclusive.
SMILES,Casp1 inh,HEK293 cAMP ctrl,TSHR agonist,Caspase-7 inhib,ERK AVP inh,GBA activity
Cc1nc(NCc2ccccc2)c2nc(-c3ccccc3)n(CCN3CCOCC3)c2n1,-,31.6µM,?,-,-,.
COc1ccccc1C1C=C(c2ccc(C)cc2)Nc2nnnn21 (stereo not given),.,25.1µM,?,?,-,-
Cc1ccc(C)c2[nH]c(=O)c(CCNC(=O)c3ccc(S(=O)(=O)N(C)C)cc3)cc12,-,-,-,-,.,.
N=c1ccn2c(n1)O[C@H]1[C@@H](OP(=O)(O)O)[C@H](CO)O[C@H]12,-[11.5 µM],-[11.4 µM],-[11.4 µM],-[11.5 µM],-[11.5 µM],.
O=C(c1cccc(F)c1)N1CCC[C@@]2(CCN(c3ccccc3)C2)C1,-,-,-,-,-,.
Cc1cc(C)nc(-n2nc(C)cc2NC(=O)CN2CCCC(C)C2)n1 (stereo not given),-,?,?,-,-,-
COc1ccc(N(CC(=O)Nc2ccc3c(c2)OCCO3)S(=O)(=O)c2c(C)noc2C)cc1,-,-,.,-,-,12
Cc1ccc(O)c(C(=O)c2cnc3c(c2)CN(CCC(C)C)C(=O)N3)c1,-,-,-[11.4 µM],-,-,-
COc1cc2c(cc1OC)C(C(=O)Nc1ccc3c(c1)OCCO3)C1c3ccccc3CCN1C2=O (stereo not given),-,?,?,-,-,-
Nc1ncnc2c1ncn2C[C@@H](O)C(=O)O,-[11.5 µM],-[11.4 µM],-[11.4 µM],-[11.5 µM],-[11.5 µM],.
CCC(=O)Nc1ccc(C(=O)Cn2nc(C(=O)O)c3ccccc3c2=O)cc1,-,-,-,-,-,4.6
CCOC(=O)C1CCCN(c2nc(C)nc3c2oc2ccccc23)C1 (stereo not given),-,-,-,-,-,-
COc1ccc(-n2c(C)c(C(C)=O)c(C(C)=O)c2C)cc1OC,-,-,-,-,32µM,.
COc1ccccc1N1CCN(C(=O)CCc2ccc(S(=O)(=O)NCC(C)C)cc2)CC1,-,-,-,-,25.1µM,-
CNc1ncncc1-c1ccccc1OC,-,-,-,-,-,.
Nc1nc2c(s1)CCc1c-2cnn1-c1ccccc1,?,-,-[11.4 µM],-,25µM,-
Cc1cccc2c(=O)c(C(=O)N3CCCCCC3)c[nH]c12,-,-,.,-,-,6.46
COC(=O)c1[nH]c2ccc(C)cc2c1NC(=O)CN1CCN(c2ccccc2)CC1,-,-,-,-,12.6µM,-
COc1cc2c(C=O)c3c4c(cc(OC)c(OC)c4c2cc1OC)CCN3C,?,.,.,-,?,.
O=C(Cn1nnc(-c2ccccc2F)n1)Nc1ccc(S(=O)(=O)NC2CCCC2)cc1,-,-,-,-,-,6.87
COc1ccc(CC(=O)Nc2cccc(-c3nnc(-c4ccccc4)o3)c2)cc1OC,-,-,.,-,5µM,?
O=S(=O)(c1cccc2cccnc12)N(CCO)CCO,-,-,-,-,-,.
COC(=O)[C@](C)(N)Cc1ccc(O)cc1,-,?,?,-,-,.
O=C(Cn1nnc(-c2ccccc2F)n1)Nc1ccc(C(=O)N2CCOCC2)cc1,-,?,?,-,-,-
Cc1cc(N2CCN(S(=O)(=O)c3ccccc3)CC2)c2ccccc2n1,-,-[11.4 µM],-[11.4 µM],-,31.6µM,.
SMILES,Casp1 inh,HEK293 cAMP ctrl,TSHR agonist,Caspase-7 inhib,ERK AVP inh,GBA activity
OC[C@@H]1O[C@H](O)[C@@H](Cl)[C@H](O)[C@@H]1O,-,-,-,-,-,.
CNCC[C@H](Oc1ccccc1C)c1ccccc1,-,-,-,-,-,.
Cc1ccc(-n2nnnc2SCC(=O)NCCC2=CCCCC2)c(C)c1,-,31.6µM,?,-,-,-
COCCNC(=O)c1ccc(NS(C)(=O)=O)cc1,-,-,-,-,-,-
CC(=O)OC[C@@H]1O[C@@H](O/N=C2/C[C@@H](O)[C@@H](O)[C@@H]3[C@@H]4C(=O)N(C(C)(C)C)C(=O)[C@H]4CC[C@@H]23)[C@H](OC(C)=O)[C@H](OC(C)=O)[C@@H]1OC(C)=O,-[11.5 µM],-[11.4 µM],-[11.4 µM],-[11.5 µM],-[11.5 µM],.
N#Cc1ccccc1NC(=O)c1ccccc1OCC(=O)Nc1ccc2c(c1)oc1ccccc12,-,-,-,-,-,11.2

# Assay outcomes: PubChem, National Center for Advancing Translational Sciences (NCATS)
